# Source: PubChem BioAssay (NCI)
# Compounds without any hit were thinned out: in the full panel of roughly 83,000, 20% have a hit.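 48-hour exposure, single concentration, 96-well plates; percent growth endpoint where 0 means no net growth. Active: below 10.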 Unmarked numbers belong to inactive results. Active and inactive are the calls of the source.
# How the values were obtained:
# Experiment in all cases: NCI-60 one-dose screen, 48 h (100 = growth as untreated, 0 = no growth, -100 = all killed)
# Conditions in all cases: 10 µM unless noted
# NCI/ADR-RES ovarian = system: NCI/ADR-RES ovarian
# T-47D breast = system: T-47D breast
# BT-549 breast = system: BT-549 breast
# MDA-MB-435 melanoma = system: MDA-MB-435 melanoma
# SW-620 colon = system: SW-620 colon
# MCF7 breast = system: MCF7 breast
# HCT-116 colon = system: HCT-116 colon
# HCC-2998 colon = system: HCC-2998 colon
# KM12 colon = system: KM12 colon
Structure (SMILES),growth (NCI/ADR-RES ovarian),growth (T-47D breast),growth (BT-549 breast),growth (MDA-MB-435 melanoma),growth (SW-620 colon),growth (MCF7 breast),growth (HCT-116 colon),growth (HCC-2998 colon),growth (KM12 colon)
C=C1[C@@H](C)[C@H]2[C@H](Cc3ccccc3)NC(=O)[C@]23[C@@H](O)/C=C/[C@@](C)(O)C(=O)[C@@H](C)C/C=C/[C@H]3[C@@H]1O,94.6%,48.3%,63.1%,80.5%,41.8%,63.8%,50.1%,62.4%,81.5%
Cn1cc(-c2csc(-c3cn(CCN4CCOCC4)c4ccccc34)n2)c2cccnc21,31.4%,2.94% (active),45.1%,65.1%,83.1%,30.7%,72.9%,99.2%,56.5%
Nc1cc2nc3ccccc3nc2cc1N,94.8%,52.7%,94%,109%,98%,23.5%,74.9%,96.8%,91.6%
Cc1cc(C)c(CBr)c(C)c1,103%,101%,105%,111%,103%,96.4%,110%,114%,105%
CC(C)CCC(=O)O[C@H]1CC[C@H]2[C@@H]3CCC4=CC(=O)CC[C@]4(C)[C@H]3CC[C@]12C,99%,102%,104%,96.6%,94.5%,105%,99.8%,105%,95.2%
COC(=O)[C@@H](NC(=O)c1cn(CCC2CCCCC2)c2ccccc12)C(C)(C)C,73.6%,61.9%,84.1%,83.3%,86.3%,75%,64.2%,86.3%,69.8%
CC(C)(NC(=O)O[C@@H]1CN2CCC1CC2)c1csc(-c2ccc(F)cc2)n1,96.8%,88.3%,101%,99.1%,99.2%,90.3%,95.5%,102%,101%
COc1cc(C=Nc2cccc(Br)c2)ccc1N(CCCl)CCCl,80.7%,91.3%,85.5%,103%,74.5%,66.6%,87%,60.1%,40.6%
O=C1C=C(N2C3C4CCC(C4)C32)C(=O)C=C1c1ccccc1 (configuration not stated),99.4%,6.64% (active),93.2%,99.7%,82.6%,62.4%,85%,115%,102%
COC(=O)[C@@H](C)C[C@H](Cc1ccccc1)NC(=O)c1csc([C@@H](C[C@H](C(C)C)N(C)C(=O)[C@@H](NC(=O)C23CC(NC(C)=O)(C2)C3)C2CC2)OC(C)=O)n1,97.8%,62.7%,51.5%,-16.5% (active),41.3%,18.9%,20.6%,49.3%,28%
Brc1ccc2c(c1)c(-c1nc(-c3c[nH]c4ncccc34)cs1)cn2CCN1CCCCC1,75.2%,66.2%,89%,76.9%,58.4%,47.1%,51%,38.9%,66.2%
C[Se]C(=O)c1ccccc1OC(C)=O,35%,89.1%,27.9%,46.4%,79.6%,53.3%,19.6%,95.5%,88.9%
Cc1ccc(N2COOC3(OOC2)C2CC4CC(C2)CC3C4)cc1,95.6%,82.7%,95.7%,93.2%,108%,77.6%,89%,107%,90.6%
O=C([O][Hg][c]1ccccc1)c1ccccc1,37.9%,-37.8% (active),-92.7% (active),-86.6% (active),-49.6% (active),-57.7% (active),-82.5% (active),51%,87.6%
CC1[C@H](C)OC(=O)CC(O)CC(O)CC(O)CCC(O)C(O)C[C@]2(O)CC(O)C(C(=O)O)C(CC(OC3O[C@H](C)[C@@H](O)[C@H](N)[C@@H]3O)/C=C/C=C/C=C/C=C/CC/C=C/C=C/[C@H](C)[C@H]1O)O2 (some centres not stated),93.2%,108%,105%,102%,99.5%,104%,97%,103%,106%
COC(=O)[C@@H](C)C[C@H](Cc1ccccc1)NC(=O)c1csc([C@@H](C[C@H](C(C)C)N(C)C(=O)[C@@H](NC(=O)CN(C)C)C2CC2)OC(C)=O)n1,54.7%,72.8%,-21.1% (active),0.597% (active),35.8%,17.7%,3.84% (active),16%,7.64% (active)
COC1=CC(=O)O[C@@H](/C=C/c2ccc3c(c2)OCO3)C1,95.7%,93.2%,95%,100%,104%,99.7%,105%,111%,103%
C=CC[n+]1ccc(-c2cc[n+](CC=C)cc2)cc1,111%,82.1%,109%,104%,114%,89.7%,98.5%,95.4%,65.3%
CC[C@H](C)[C@H](NC(=O)c1ccccn1)C(=O)N(C)[C@H](C[C@@H](OC(C)=O)c1nc(C(=O)N[C@@H](Cc2ccccc2)C[C@H](C)C(=O)OC)cs1)C(C)C,16.1%,80.7%,24.2%,-25.3% (active),25.7%,21.2%,9.41% (active),23.9%,10.2%
Cc1ccc(S(=O)(=O)F)cc1C(=O)O,105%,91.6%,111%,86.9%,109%,111%,111%,108%,109%
Nc1ncnc2n[nH]nc12,67.7%,4.78% (active),89.8%,75.1%,61.5%,63.2%,65.1%,68.7%,70.4%
CCCCCN(CCCCC)CC(O)c1cc(Cl)ccc1OC (configuration not stated),32.4%,35%,79.8%,42.8%,25%,15.8%,4.09% (active),17.2%,29.8%
CC1=C([Te]c2ccc(O)cc2)C(=O)c2ccccc2C1=O,-2.79% (active),-67.3% (active),-1.32% (active),-76.7% (active),3.05% (active),-4.83% (active),-63.4% (active),-1.49% (active),6.03% (active)
COc1ccc(/C=C\c2cc(OC)c(OC)c(OC)c2)c(NS(=O)(=O)c2ccc(Cl)cc2)c1O,-7.04% (active),84.7%,58.2%,-48% (active),27%,12.7%,6.81% (active),12.7%,1.25% (active)
OCc1ccc2c(c1)OCO2,105%,86.4%,106%,102%,102%,93%,101%,102%,103%
C[C@]12C[C@@H](CO)[C@H](O)C[C@@H]1CC[C@@H]1[C@@H]2CC[C@]2(C)[C@@H](O)CC[C@@H]12,99.6%,104%,78.9%,105%,101%,121%,103%,97.9%,101%
CCCCN(CCCC)P(=O)(Oc1ccccc1)Oc1ccccc1,51.4%,47.4%,73.5%,71.4%,52%,48.4%,29.2%,83.7%,58.6%
O=C(O)C(O)C(O)C1[O][Sb]([c]2ccc([N+](=O)[O-])cc2)[O]C1CO (configuration not stated),111%,109%,114%,107%,103%,93.9%,104%,105%,108%
